This is an account of results in PubChem BioAssay AID2685 (National Center for Advancing Translational Sciences (NCATS), 2010).

Out of some 320,000 compounds screened, about 2,100 (0.66%) were called active. About 53% were inconclusive and are not listed. Calls come from the whole dose curve; as a rule, active = well fitted inhibition curve with a large enough effect in the signal ratio, with a control signal flat (not every such curve was filed as active); inconclusive = small, poorly fitted or top-dose-only effect, or effect the other way, or a change in a side signal; inactive = flat fitted curve, though single readings scatter; the % refers to the signal ratio. For the sample, actives were picked, then their nearest neighbours and some compounds at random.
Potency is the fitted concentration of half-maximal effect.

The test is described as follows: qHTS Assay for Lipid Storage Modulators in Drosophila S3 Cells.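 For cell number change: cells counted by Cell Tracker Red CMTPX staining in the red channel.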 For lipid storage change, negative = inhibition: % is set by controls: 0 for no effect and ±100 for the full control effect. The conditions noted are these: BODIPY lipid droplet fluorescence, 18-24 h, cells fed with added oleic acid; cell number change: measured here: cell count max response; series mostly up to 46.1 µM; lipid storage change, negative = inhibition: at the top concentration. In a few lines: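 Laser-scanning cytometry quantifies lipid droplet accumulation (500–530 nm total intensity; droplet/cell object ratio) in oleic acid-fed (400 uM added) Drosophila S3 cells treated with a concentration series. 20 uM Triacsin C defined 100% inhibition.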
Turning to `COc1ccc(S(=O)(=O)c2c(O)c3ccc(C(=O)Nc4ccccc4)cc3[nH]c2=O)cc1`, the “lipid storage change, negative = inhibition” value was 26.4% (inactive) and the cell number change came out at 23%. Taken in the same sequence, the figures for `CCCN(C(=O)C1=COCCO1)c1c(N)n(Cc2ccccc2)c(=O)[nH]c1=O` were 5.43% [at 0.0737 µM] (inactive) and -8.42%. In the case of `CCN(CC)CCn1c(=N)n(CCO)c2ccccc21`, the Potency was 3.26 µM (active) and the cell number change is -11.1%.

As for `Cc1cc(C)n(-c2nnc(C)n2/N=C/c2ccccc2F)n1`, the compound was called inactive and the cell number change came out at 19.1%.

`O=C1NC(=S)N/C1=C\c1ccccc1OCc1ccc(C(=O)O)cc1`: the “lipid storage change, negative = inhibition” value was -4.41% (inactive) and the cell number change was -1.56%. For the compound `CCN(CC)c1ccc(/C=C(\C#N)C(N)=S)cc1`, the compound was classed as inactive and the cell number change was determined as -2.75%. Consider `CCOc1ccc(NC(=O)C2C(c3ccccc3)C2(Cl)Cl)cc1` (configuration not stated), for which the Potency is 16.4 µM (active) and the cell number change is -15.7%. Turning to `O=C(Nc1ccc(Cl)c([N+](=O)[O-])c1)c1ccco1`, the compound was classed as inactive and the cell number change is -24.9%.

In the case of `O=C(OCc1ccc(Cl)cc1)c1cnccn1`, the Potency is 7.31 µM (active) and the cell number change was 23.8%. Take `Cc1cccc(NC(=S)N(CCc2ccncc2)C(C)C)c1C`: the “lipid storage change, negative = inhibition” value was 4.1% (inactive) and the cell number change was -1.71%. As to `O=C(Nc1nnc(-c2ccccc2)s1)c1cccc(S(=O)(=O)N2CCOCC2)c1`, the “lipid storage change, negative = inhibition” value is 0.191% (inactive) and the cell number change is -9.5%. For `Cc1ccc(N2C(=O)C3C4C=CC(CC4)C3C2=O)c([N+](=O)[O-])c1` (configuration not stated), the “lipid storage change, negative = inhibition” value was 6.13% (inactive). Consider `CCOc1cc2[nH]c(=O)n(CCc3ccc(OC)c(OC)c3)c(=O)c2cc1OCC`, for which the “lipid storage change, negative = inhibition” value was 10.7% (inactive) and the cell number change was determined as 0.389%.

Take `COc1cc(C(=O)NCCN2C(=O)S/C(=C\c3ccc(F)cc3)C2=O)ccc1OCC(=O)N1CCOCC1`: the “lipid storage change, negative = inhibition” value was 2.92% (inactive) and the cell number change is 15.3%. Turning to `CN(C)c1cc(Nc2ccc(O)cc2)c([N+](=O)[O-])c2nonc12`, the “lipid storage change, negative = inhibition” value was -2.02% (inactive) and the cell number change came to 4.46%.

Take `CCOC(=O)CSc1nc(=O)n2ccccc2n1`: the “lipid storage change, negative = inhibition” value is -14.6% (inactive) and the cell number change is -9.97%.

For the compound `Cc1ccc(NC(NC(=O)c2cccs2)C(Cl)(Cl)Cl)cc1C` (configuration not stated), the “lipid storage change, negative = inhibition” value was -13% (inactive) and the cell number change turned out to be 4.44%. For `O=C(Nc1ccccc1Cl)Nc1ccccc1Cl`, the outcome was inactive and the cell number change came to -0.979%. As for `CCc1cc(=O)oc2cc(C)cc(OCC(=O)NCCCn3ccnc3)c12`, the “lipid storage change, negative = inhibition” value is 10.1% (inactive) and the cell number change came out at 8.87%. With `COc1ccc(OC)c(NC(=O)CN(Cc2ccc(F)cc2)C2CCCCC2)c1`, the Potency is 0.291 µM (active) and the cell number change was 6.76%. Turning to `CCN(CC)CCCNC(=S)N(Cc1cccnc1)Cc1cc2cc(C)ccc2[nH]c1=O`, the “lipid storage change, negative = inhibition” value is 11.3% (inactive) and the cell number change is 5.5%. Turning to `O=C(Nc1nccs1)c1cccc(S(=O)(=O)N2CCOCC2)c1`, the “lipid storage change, negative = inhibition” value was 15.5% (inactive) and the cell number change was 0.981%. Taken in the same sequence, the figures for `COc1ccc(NC(=O)c2cc(S(=O)(=O)N3CCOCC3)cn2C)cc1Cl` were -17.2% (inactive) and -8.07%. `COc1ccc2c(c1)C(=O)N(c1ccccc1)C(=O)C2`: the Potency is 23.1 µM (active) and the cell number change was -11.7%. For `COc1ccc(CCNC(=O)CCCOc2cc(=O)n(C)c3ccccc23)cc1OC`, the compound was classed as inactive and the cell number change is 11.7%. Take `CCc1ccc(NC(=O)CSc2nc3ccccc3nc2N2CCCCC2)cc1`: the Potency is 13 µM (active) and the cell number change is 25.4%. Take `O=C(Cc1ccc(Cl)cc1)NNC(=O)C1CC=CCC1C(=O)O` (configuration not stated): the Potency was 18.4 µM (active). Consider `OCc1nc2ccccc2n1CC(O)Cn1ccc2ccccc21` (configuration not stated), for which the call was inactive. On to `CCCC(=O)Nc1nc(C(=O)OCC)cs1`, for which the “lipid storage change, negative = inhibition” value was -10.7% (inactive) and the cell number change stood at -4.4%. For `O=C(NCCNC(=O)c1ccccc1Br)c1ccccc1Br`, in that order: 5.24% (inactive) and 13.7%. With `COC(=O)c1ccccc1NC(=O)c1nc(S(=O)(=O)Cc2ccccc2)ncc1Cl`, the call was inactive and the cell number change is -21.2%.

On to `COc1ccc(C2N=C(c3ccccc3)NC(c3ccccc3)=N2)cc1`, for which the “lipid storage change, negative = inhibition” value was 3.53% (inactive) and the cell number change was 1.5%. Turning to `COc1cc(OC)c(CN2CCCN(C)CC2)cc1Br`, the “lipid storage change, negative = inhibition” value is 8.41% (inactive) and the cell number change worked out at 15.5%. Take `CC[n+]1c(S(=O)(=O)[O-])ccc2ccc(C)cc21`: the “lipid storage change, negative = inhibition” value is 0.898% (inactive) and the cell number change was 3.16%.

As for `COc1ccc(/C=C/C(=O)O)cc1S(=O)(=O)NC1CCS(=O)(=O)C1` (configuration not stated), the “lipid storage change, negative = inhibition” value is 29% (inactive) and the cell number change came to 23.6%. For `Nc1nc(SCc2ccccc2Cl)nc2nc3c(cc12)CCCC3`, in that order: -0.358% (inactive) and -12.1%.

As to `COc1cc(C(C[N+](=O)[O-])c2c(C)cc3ccccn23)ccc1O` (configuration not stated), the Potency was 0.651 µM (active) and the cell number change is 15.3%. On to `CCCCn1c(N)c(N(CC)C(=O)C2CCCC2)c(=O)[nH]c1=O`, for which the “lipid storage change, negative = inhibition” value is 1.39% (inactive) and the cell number change stood at 14.7%. Consider `Cc1cccc(NC(=S)NCCc2ccc(S(N)(=O)=O)cc2)c1C`, for which the “lipid storage change, negative = inhibition” value was -4.15% (inactive) and the cell number change was -9.26%. Take `O=C(NCc1ccc(N2CCCC2=O)cc1)c1ccc(F)cc1`: the “lipid storage change, negative = inhibition” value is 0.839% (inactive) and the cell number change was 1.24%. For `COc1cc(C2CC(=O)Oc3c(C(CCN4CCN(c5ccccc5)CC4)c4ccc(N(C)C)cc4)c(OC)cc(OC)c32)cc(OC)c1OC` (configuration not stated), the compound was called inactive and the cell number change stood at -0.692%.

For `O=C(Nc1nc(-c2cccs2)cs1)C1=COCCO1`, the “lipid storage change, negative = inhibition” value is 6.6% (inactive) and the cell number change is -0.427%. Consider `COC(=O)C1=C(NC(=O)C2CCCCC2)CCS1`, for which the “lipid storage change, negative = inhibition” value is 1.08% (inactive) and the cell number change was -10%. Taken in the same sequence, the figures for `CNCC(=O)N1CCN(c2ncc(C(F)(F)F)cc2Cl)CC1` were 4.67% (inactive) and -11.3%. For `O=C(NCc1nnc(SCC(=O)N2CCc3ccccc32)o1)c1cccs1`, in that order: 2.4% (inactive) and -1.06%.
